# In paper PMC5540273 (PLoS ONE, 2017):
# Columns and labels:
# Conditions in all cases: concentration: 1 μM,replicates: in singlicate; n = 1
# DCAMKL2 = system: T1, DCAMKL2
# T1 construct: gene DCLK2
# DCAMKL3 = system: T2, DCAMKL3
# T2 construct: gene DCLK3
# DDR1 = system: DDR1
# DDR2 = system: DDR2
# DLK = system: T3, DLK
# T3 construct: gene MAP3K12
# DMPK2 = system: T4, DMPK2
# T4 construct: gene CDC42BPG
# DMPK = system: DMPK
# DRAK1 = system: T5, DRAK1
# T5 construct: gene STK17A
# DRAK2 = system: T6, DRAK2
# T6 construct: gene STK17B
# DYRK1A = system: DYRK1A
# DYRK1B = system: DYRK1B
# DYRK2 = system: DYRK2
# EGFR = system: EGFR
# EIF2AK1 = system: EIF2AK1
# EPHA1 = system: EPHA1
# EPHA2 = system: EPHA2
# EPHA3 = system: EPHA3
# EPHA4 = system: EPHA4
# EPHA5 = system: EPHA5
# EPHA6 = system: EPHA6
# 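Note: KINOMEscan kinase panel screen.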
Compound,%Inh (DCAMKL2) [%],%Inh (DCAMKL3) [%],%Inh (DDR1) [%],%Inh (DDR2) [%],%Inh (DLK) [%],%Inh (DMPK2) [%],%Inh (DMPK) [%],%Inh (DRAK1) [%],%Inh (DRAK2) [%],%Inh (DYRK1A) [%],%Inh (DYRK1B) [%],%Inh (DYRK2) [%],%Inh (EGFR) [%],%Inh (EIF2AK1) [%],%Inh (EPHA1) [%],%Inh (EPHA2) [%],%Inh (EPHA3) [%],%Inh (EPHA4) [%],%Inh (EPHA5) [%],%Inh (EPHA6) [%]
CC(C(=O)NC1CCN(c2ccnc(Nc3ccc(F)cc3)n2)C1)c1ccc(Cl)cc1 (stereo not drawn) [GSK1379713],12,9,14,11,19,0,0,6,0,10,12,10,28,0,0,14,0,0,0,0
CS(=O)(=O)c1cccc(CNc2nc(Nc3ccc4c(c3)[C@@H]3C[C@@H]4CNC3=O)ncc2C(F)(F)F)c1,0,0,0,6,9,0,0,96.3,96.4,6,6,12,5,0,12,2,6,2,0,11
CN(c1ccccc1CNc1nc(Nc2ccc3c(c2)CC(=O)N3)ncc1C(F)(F)F)S(C)(=O)=O,0,94.8,12,0,19,0,25,96.5,98.4,28,30,1,0,0,12,4,0,2,6,34
FC(F)(F)c1cc(Br)cc(Nc2nccc(-c3cnn4ncccc34)n2)c1 [GW810578],15,16,0,16,0,20,15,8,36,99.6,98.3,47,16,0,11,0,7,15,26,18
Cl.Nc1n[nH]c2cc(-c3ccccn3)ccc12 [GSK2189892],0,0,16,0,4,0,0,37,0,10,10,22,38,0,7,23,0,1,0,0
COc1cc2c(Nc3ccc(NC(=O)c4ccccc4)cc3)ncnc2cc1OCCCN1CCOCC1 [GSK301329],26,0,0,0,89,0,0,0,0,25,0,35,90,4,3,4,0,7,0,5
Cn1ccc2ncnc(Oc3ccc(NC(=O)Nc4cccc(C(F)(F)F)c4)c(Cl)c3)c21,0,7,99.9,99.9,0,0,0,0,0,0,49,0,5,0,54,94.5,97.6,88,84,99.7
Cc1cccc2c(-c3ccncc3)c(-c3ccc(F)cc3)nn12.Cl [GW461487],0,0,54,41,27,43,0,7,0,10,0,10,19,0,3,5,0,0,0,6
CCOC(=O)N1CCC(n2cnc(-c3ccc(F)cc3)c2-c2ccnc(N)n2)CC1 [SB-219952],15,18,83,60,0,39,22,0,0,2,30,21,32,19,9,13,14,9,0,12
